Results filed as inconclusive are left out. The source made the active and inactive calls. The calls were made as follows, unless noted: active = hit-call score of the fitted dose curve at least 0.9, where 1 is the maximum; inactive = score below 0.9.

This is an account of results in PubChem BioAssay (EPA / NIEHS).

A short description of assay [1]: CCTE_Harrill_HTTr_Viability_MCF7: CCTE's 6-hour Cell Viability Assessment for the High-Throughput Transcriptomics (HTTr) Platform, in MCF-7 cells cultured in DMEM + 10% fetal bovine serum, Harrill Lab (AID 2284010). A digest of the protocol: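 Propidium iodide exclusion, imaged by high-content analysis, gauged viability after a six-hour exposure across eight concentrations. Cells were MCF-7 grown in DMEM with 10% fetal bovine serum; fits run in both directions against DMSO.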

Assay [2] is described as follows: CCTE_Harrill_HTTr_Apoptosis_MCF7: CCTE's 6-hour Apoptosis Assessment for the High-Throughput Transcriptomics (HTTr) Platform, in MCF-7 cells cultured in DMEM + 10% fetal bovine serum, Harrill Lab (AID 2284011). An outline of the steps:
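High-content imaging of CellEvent Caspase 3/7 Green signal follows a six-hour exposure, with eight concentrations per chemical. MCF-7 cells grown in DMEM plus 10% fetal bovine serum; activity fitted in both directions against DMSO.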

Assay [3] is described as follows: TOX21_TRB_BLA_Agonist_Followup_viability: Viability Assessment in the Tox21 Thyroid Hormone Receptor beta Agonism Beta-lactamase (BLA) Follow-Up Assay (AID 2283956; active = hit-call score of the fitted dose curve at least 0.9, where 1 is the maximum). An outline of the steps: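 Viability was read as CellTiter-Glo luminescence in the same wells as the TRb-bla agonist read-out. HEK293T GAL4-TRb LBD cells were treated for 18 h (37C, 5% CO2) at 11 concentrations in triplicate. Fits were bidirectional versus DMSO baseline.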

With `COc1ccc2c3c1O[C@H]1[C@@H](O)C=C[C@H]4[C@@H](C2)N(C)CC[C@@]341`, the result in assay [1] and in assay [2] was inactive.
For the compound `[Cl-].[Cl-].[Cl-].[Gd+3]`, in assay [2], the result was inactive.
In the case of `CC(=O)OCCC(C)CC(C)(C)C` (centres undefined), in assay [3], the call was inactive.
